Laboratory results taken from PubChem BioAssay AID624481 (The Scripps Research Institute Molecular Screening Center, 2012).
The source made the active and inactive calls. Cut-off read from the data, not from the text of the source: active = inhibition above about 50%; inactive = the rest.

Molecular target: Prolyl endopeptidase-like (Mus musculus) (UniProt Q8C167)
Test: purified PREPL inhibitors, PREPL inhibitor project, biochemical, gel-based competitive ABPP, fluorescence, HTS hits (AID 624481)
Details: at 20 µM, active compounds read high

Chain of Prolyl endopeptidase-like (Mus musculus) (Q8C167 whole entry, looked up): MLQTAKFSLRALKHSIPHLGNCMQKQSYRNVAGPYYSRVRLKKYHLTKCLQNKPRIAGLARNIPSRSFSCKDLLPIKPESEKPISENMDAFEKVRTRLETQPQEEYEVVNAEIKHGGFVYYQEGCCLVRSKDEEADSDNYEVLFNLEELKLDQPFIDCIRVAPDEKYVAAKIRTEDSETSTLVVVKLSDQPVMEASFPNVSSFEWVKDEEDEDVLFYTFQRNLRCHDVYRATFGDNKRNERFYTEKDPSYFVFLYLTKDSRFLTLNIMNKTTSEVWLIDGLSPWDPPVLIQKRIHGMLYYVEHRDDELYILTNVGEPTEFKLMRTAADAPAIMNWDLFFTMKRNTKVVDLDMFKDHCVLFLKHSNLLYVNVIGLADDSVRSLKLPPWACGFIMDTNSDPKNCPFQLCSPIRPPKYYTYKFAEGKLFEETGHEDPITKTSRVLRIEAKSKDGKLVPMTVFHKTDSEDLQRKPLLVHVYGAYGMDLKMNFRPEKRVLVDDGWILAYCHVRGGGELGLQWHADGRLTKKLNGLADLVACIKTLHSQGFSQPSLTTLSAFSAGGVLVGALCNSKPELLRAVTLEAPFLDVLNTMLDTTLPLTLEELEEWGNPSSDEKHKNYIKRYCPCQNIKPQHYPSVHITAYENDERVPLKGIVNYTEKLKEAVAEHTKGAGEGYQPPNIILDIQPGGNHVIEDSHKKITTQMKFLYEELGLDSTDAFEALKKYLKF

inhibition, inactive:
COc1ccc(-c2c(-c3ccccc3)c(C(=O)C(=O)NCCCN(C)C)n3ccc4cc(OC)c(OC)cc4c23)cc1OC -15%
NC(=O)[C@@H]1CCCNc2c(I)cc([N+](=O)[O-])cc2C(=O)N[C@@H](CCCN=C(N)N)C(=O)N[C@@H](CCCN=C(N)N)C(=O)N1 -77%
Cc1c(NCc2cc(Cl)cc(Cl)c2O)c(=O)n(-c2ccccc2)n1C -28%
COc1ccc(N2CCN(c3ccc4nnc(CCC(=O)Nc5ccc(C)cc5)n4n3)CC2)cc1 -20%
CC(=NNc1nc2ccccc2[nH]1)c1cc2ccccc2o1 -17%
C[n+]1c(-c2ccccc2)sc(S)c1-c1ccccc1 -31%
C[C@H]1CN([C@@H](C)CO)C(=O)c2cccc(NS(=O)(=O)c3ccc(Cl)cc3)c2O[C@@H]1CN(C)CC1CCCCC1 -24%
CSc1ccc2c(c1)N(CCC1CCCCN1C)c1ccccc1S2 (configuration not stated) -53%
C#CCOCCOCCOCCNc1nc(N2CCN(C(=O)[C@H](Cc3cc4ccccc4[nH]3)n3cc([C@@H](N)CC(C)C)nn3)CC2)nc(N2CCN(C(=O)[C@H](Cc3cc4ccccc4[nH]3)n3cc([C@@H](N)CC(C)C)nn3)CC2)n1 -82%
c1cncc(CNc2ccc3c(c2)OCO3)c1 -50%
Nc1c(C(=O)c2cccs2)sc2nsc(SCCN3CCCCC3)c12 -18%
Cc1cc(C)c2nc(N3C(=O)C(O)=C(C(=O)c4ccco4)C3c3ccco3)sc2c1 (configuration not stated) 45%
